This is an account of results in PubChem BioAssay AID1745853 (National Center for Advancing Translational Sciences (NCATS), 2022).

Common to all, as to assay: Primary Screen for Target Class Profiling of Small Molecule Inhibitors of Methyltransferases
For experiment [1], the target named is Catechol O-methyltransferase (Homo sapiens) (UniProt P21964). Conditions: purified enzyme, MTase-Glo SAH luminescence; activity change, negative = inhibition: at 40 µM, stronger effect = lower value; outcome: 40 uM. A digest of the protocol:
(§1)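 Each enzyme was reacted with SAM and its substrate, with compounds tested once at 40 uM; SAH formed was read by MTase-Glo luminescence.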

The target of experiment [2] is Glycine N-methyltransferase (Homo sapiens) (UniProt Q14749). Conditions: purified enzyme, MTase-Glo SAH luminescence; measured here: GNMT inhibition; at 40 µM; stronger effect = lower value. A digest of the protocol:
as §1

For experiment [3], the target named is Guanidinoacetate N-methyltransferase (Homo sapiens) (UniProt Q14353). The following applies: purified enzyme, MTase-Glo SAH luminescence; measured here: GAMT inhibition; at 40 µM; stronger effect = lower value. In a few lines: as §1
For experiment [4], the target named is Histamine N-methyltransferase (Homo sapiens) (UniProt P50135). Conditions: purified enzyme, MTase-Glo SAH luminescence; measured here: HNMT inhibition; at 40 µM; stronger effect = lower value. In a few lines:
as §1

For experiment [5], the target named is Nicotinamide N-methyltransferase (Homo sapiens) (UniProt P40261). The following applies: purified enzyme, MTase-Glo SAH luminescence; measured here: NNMT inhibition; at 40 µM; stronger effect = lower value. A digest of the protocol:
as §1

Experiment [6] concerns the target Phenylethanolamine N-methyltransferase (Homo sapiens) (UniProt P11086). The following applies: purified enzyme, MTase-Glo SAH luminescence; measured here: PNMT inhibition; at 40 µM; stronger effect = lower value. In a few lines: as §1

Out of some 25,000 compounds screened, about 970 (3.9%) were called active. Another 8% or so got no clear call; they are omitted. How the calls were made is not given here. For the sample, actives were picked, then their nearest neighbours and some compounds at random.
On the % scale 0 is the no-effect control and ±100 the full control effect.

Sequence of Nicotinamide N-methyltransferase (Homo sapiens) (P40261 whole entry, looked up): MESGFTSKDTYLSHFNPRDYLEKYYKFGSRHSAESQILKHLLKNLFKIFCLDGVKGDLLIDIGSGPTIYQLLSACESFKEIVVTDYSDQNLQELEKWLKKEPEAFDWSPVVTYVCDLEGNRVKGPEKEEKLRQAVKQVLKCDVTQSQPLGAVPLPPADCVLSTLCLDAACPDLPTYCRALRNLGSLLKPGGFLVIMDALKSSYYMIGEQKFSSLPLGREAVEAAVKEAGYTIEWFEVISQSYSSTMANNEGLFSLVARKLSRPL
Sequence of Histamine N-methyltransferase (Homo sapiens) (P50135 whole entry, looked up): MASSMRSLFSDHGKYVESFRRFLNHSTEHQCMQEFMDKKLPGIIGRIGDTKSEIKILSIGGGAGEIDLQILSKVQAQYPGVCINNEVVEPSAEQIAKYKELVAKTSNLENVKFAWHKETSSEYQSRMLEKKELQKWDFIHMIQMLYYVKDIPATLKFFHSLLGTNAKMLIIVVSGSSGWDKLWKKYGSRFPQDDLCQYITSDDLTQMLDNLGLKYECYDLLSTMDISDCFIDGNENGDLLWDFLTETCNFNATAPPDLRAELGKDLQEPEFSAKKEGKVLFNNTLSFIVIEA
Sequence of Glycine N-methyltransferase (Homo sapiens) (Q14749 whole entry, looked up): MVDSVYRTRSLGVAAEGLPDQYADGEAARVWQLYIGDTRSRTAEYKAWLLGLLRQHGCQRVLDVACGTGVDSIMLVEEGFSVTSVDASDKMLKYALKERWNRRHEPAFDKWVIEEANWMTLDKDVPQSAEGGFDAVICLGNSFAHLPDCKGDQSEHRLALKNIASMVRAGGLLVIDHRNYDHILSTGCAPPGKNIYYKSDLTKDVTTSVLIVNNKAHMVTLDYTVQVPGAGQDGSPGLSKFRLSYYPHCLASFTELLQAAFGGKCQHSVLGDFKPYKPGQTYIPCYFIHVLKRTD
Sequence of Catechol O-methyltransferase (Homo sapiens) (P21964 whole entry, looked up): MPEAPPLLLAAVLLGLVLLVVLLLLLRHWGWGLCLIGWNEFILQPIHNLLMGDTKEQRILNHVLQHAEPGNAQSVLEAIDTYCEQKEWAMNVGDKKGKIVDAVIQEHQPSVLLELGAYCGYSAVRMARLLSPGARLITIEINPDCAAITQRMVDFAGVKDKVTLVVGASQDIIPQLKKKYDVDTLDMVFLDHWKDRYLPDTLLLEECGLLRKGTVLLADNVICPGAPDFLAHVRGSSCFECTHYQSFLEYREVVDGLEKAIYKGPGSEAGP
Sequence of Phenylethanolamine N-methyltransferase (Homo sapiens) (P11086 whole entry, looked up): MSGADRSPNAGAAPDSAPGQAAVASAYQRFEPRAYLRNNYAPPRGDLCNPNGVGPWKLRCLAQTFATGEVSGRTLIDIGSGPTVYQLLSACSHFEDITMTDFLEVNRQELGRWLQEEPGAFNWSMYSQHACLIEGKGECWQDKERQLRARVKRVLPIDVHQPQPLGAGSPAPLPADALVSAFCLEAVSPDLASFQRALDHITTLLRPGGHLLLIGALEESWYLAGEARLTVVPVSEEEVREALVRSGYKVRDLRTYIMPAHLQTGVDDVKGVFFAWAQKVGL

On to `Cc1nn(-c2ccccc2)c2c1C(C)N(C1CCN(C(=O)NC3CCCC3)C1)C2=O` (stereo not given), for which the activity change, negative = inhibition in experiment [1] is -10.5% (inactive); in experiment [2], -9.42%; in experiment [3] it was -11.7%; in experiment [4], -6.3%; in experiment [5], -12.4%; in experiment [6], -12%.
In the case of `Cc1ccc(N2C(=O)c3cc(-c4ccco4)nn3CC2(C)C(=O)NC2CCCCC2)cc1Cl` (stereo not given), the activity change, negative = inhibition in experiment [1] is -4.47% (inactive); in experiment [2] it was -10.8%; in experiment [3], 2.7%; in experiment [4], -6.61%; in experiment [5], -7.94%; in experiment [6] it was -7.34%.
In the case of `COc1ccccc1CN[C@H]1[C@H](O)[C@@H](N2CCN(c3ccccc3OC)CC2)[C@@H]2OC[C@H]1O2`, the activity change, negative = inhibition is 1.34% (inactive) in experiment [1]; -1.49% in experiment [2]; -8.26% in experiment [3]; 2.36% in experiment [4]; -0.669% in experiment [5]; 2.62% in experiment [6].
`O=C(NCc1ccc(Cl)cc1)c1cc(-c2ccc[nH]2)n[nH]1`: the activity change, negative = inhibition is -7.05% (inactive) in experiment [1]; -26.5% in experiment [2]; -7.92% in experiment [3]; -7.72% in experiment [4]; -8.3% in experiment [5]; 2.91% in experiment [6].
In the case of `Cc1cnc(-c2ccncc2)n1CCN`, the activity change, negative = inhibition was -5.2% (inactive) in experiment [1]; -4.08% in experiment [2]; -7.5% in experiment [3]; -1.23% in experiment [4]; -6.93% in experiment [5]; -8.39% in experiment [6].
On to `Cc1c(NC(=O)c2cc(C(N)=O)nc3cc(F)ccc23)c(C(F)(F)F)nn1Cc1ccc(C#N)cc1`, for which the activity change, negative = inhibition in experiment [1] is -4.71% (inactive); in experiment [2] it was -5.91%; in experiment [3] it was -2.28%; in experiment [4] it was 3.43%; in experiment [5], -13.8%; in experiment [6] it was 1.39%.
On to `CCCN1C(=O)c2cc(C(=O)N3CCC(C)CC3)nn2CC1(C)C(=O)NC1CCCC1` (stereo not given), for which the activity change, negative = inhibition was -0.787% (inactive) in experiment [1]; -3.38% in experiment [2]; 3.26% in experiment [3]; 4.03% in experiment [4]; -4.98% in experiment [5]; -1.07% in experiment [6].
For the molecule `Cc1cc2c(cc3n2CC(C)(C(=O)NC2CCCCCC2)N(Cc2cccs2)C3=O)o1` (stereo not given), the activity change, negative = inhibition was -1.18% (inactive) in experiment [1]; -9.3% in experiment [2]; 4.66% in experiment [3]; -6.23% in experiment [4]; -21% in experiment [5]; -2.94% in experiment [6].
On to `Cc1cc2c(cc1S(=O)(=O)NCc1ccc3c(c1)OCO3)n(C)c(=O)n2C`, for which the activity change, negative = inhibition in experiment [1] was 13.6% (inactive); in experiment [2] it was 12.8%; in experiment [3], 1.49%; in experiment [4], 9.41%; in experiment [5] it was 2.71%; in experiment [6], 6.83%.
For `O=C(O)C1=NOC2CN([S+](=O)([O-])c3cc(C(F)(F)F)cc(C(F)(F)F)c3)CC12` (stereo not given), the activity change, negative = inhibition in experiment [1] is 0.473% (inactive); in experiment [2], 0.245%; in experiment [3] it was -0.074%; in experiment [4], 1.51%; in experiment [5], -7.33%; in experiment [6] it was -0.67%.
`CN(C)[C@@H]1C(=O)C(C(N)=O)=C(O)[C@@]2(O)C(=O)C3=C(O)c4c(O)ccc(Cl)c4[C@@H](O)[C@H]3C[C@@H]12`: the activity change, negative = inhibition in experiment [1] is -74.5% (active); in experiment [2], -24.2%; in experiment [3], 6.87%; in experiment [4], 3.22%; in experiment [5], -8.53%; in experiment [6], -5.78%.
On to `CN1C(=O)c2cc(C(=O)N3CCN(Cc4ccccc4)CC3)nn2CC1(C)C(=O)NCc1ccccc1` (stereo not given), for which the activity change, negative = inhibition in experiment [1] was 1.23% (inactive); in experiment [2], 5.09%; in experiment [3], 0.749%; in experiment [4] it was 4.84%; in experiment [5], 6.08%; in experiment [6] it was -8.04%.
Take `COc1c(C)c(OCC=C(C)C)cc2c1C(=O)NC2=O`: the activity change, negative = inhibition in experiment [1] was 2.98% (inactive); in experiment [2] it was 1.17%; in experiment [3], 8.39%; in experiment [4], 6.71%; in experiment [5] it was -18%; in experiment [6], -15.7%.
Consider `CC(C)Cn1c(=O)c2ccccc2n2c(CCC(=O)N3CCN(c4cccc(Cl)c4)CC3)nnc12`, for which the activity change, negative = inhibition is -9.54% (active) in experiment [1]; -27.4% in experiment [2]; -4.12% in experiment [3]; -10.4% in experiment [4]; -53.7% in experiment [5]; -12.4% in experiment [6].
`O=C(O)CC1CCC(c2ccc(-c3ccc(Nc4ccc(C(F)(F)F)nc4)cn3)cc2)CC1` (stereo not given): the activity change, negative = inhibition in experiment [1] is 17.9% (active); in experiment [2], -52.1%; in experiment [3], -12.8%; in experiment [4], 1.31%; in experiment [5], -35.3%; in experiment [6], -4.28%.
